Experiment in all cases: yeast three-hybrid, YBZ-1, SC-Leu-His + 0.5 mM 3-AT, 4 days
Details in all cases: tags: N-Gal4 AD-HA kept; label: inside an RPR1-promoter hybrid RNA with tandem MS2 sites; ssRNA

One assay has as its target PUM1 PUF domain R5-DKR (Homo sapiens, UniProt Q14671 828-1176, C1007D;R1008K;Q1011R). A digest of the protocol:
(§1)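 The interaction score is the log change in variant frequency from input to selection. Scores were computed in log2 with a pseudocount of 1 for absent variants, using Illumina sequencing of PCR-amplified repeat regions. The input came from four days on SC-Leu and the selection from four days on SC-Leu-His + 0.5 mM 3-AT. The cells were strain YBZ-1 (LexA–MS2 coat fusion, HIS3 reporter) co-expressing Pumilio-1 PUF domain libraries and matching RNA elements from a centromeric plasmid.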

The next assay addresses PUM1 PUF domain R5-RAN (Homo sapiens, UniProt Q14671 828-1176, C1007R;R1008A;Q1011N). A digest of the protocol: as §1
A further assay deals with PUM1 PUF domain R5-KGV (Homo sapiens, UniProt Q14671 828-1176, C1007K;R1008G;Q1011V). A digest of the protocol:
as §1

For the next assay, the target named is PUM1 PUF domain R3-LRR (Homo sapiens, UniProt Q14671 828-1176, C935L;Q939R). A digest of the protocol:
as §1

In a further assay the target is PUM1 PUF domain R3-LHA (Homo sapiens, UniProt Q14671 828-1176, C935L;R936H;Q939A). A digest of the protocol: as §1
The target of another assay is PUM1 PUF domain R3-YSV (Homo sapiens, UniProt Q14671 828-1176, C935Y;R936S;Q939V). A digest of the protocol: as §1
Sequence of PUM1 PUF domain R3-YSV (Q14671 828-1176 C935Y/R936S/Q939V): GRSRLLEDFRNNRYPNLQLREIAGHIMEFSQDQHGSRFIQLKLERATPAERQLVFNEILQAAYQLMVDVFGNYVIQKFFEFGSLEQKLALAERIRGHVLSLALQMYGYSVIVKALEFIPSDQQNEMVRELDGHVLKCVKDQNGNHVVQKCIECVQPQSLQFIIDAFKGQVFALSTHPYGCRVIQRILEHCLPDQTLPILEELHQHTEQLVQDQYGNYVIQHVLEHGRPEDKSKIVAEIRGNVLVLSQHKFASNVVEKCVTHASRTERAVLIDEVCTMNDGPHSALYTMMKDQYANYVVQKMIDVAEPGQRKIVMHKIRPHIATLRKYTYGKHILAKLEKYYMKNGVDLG
Another assay addresses PUM1 PUF domain R5-DFP (Homo sapiens, UniProt Q14671 828-1176, C1007D;R1008F;Q1011P). A digest of the protocol: as §1
For the next assay, the target named is PUM1 PUF domain R5-SGV (Homo sapiens, UniProt Q14671 828-1176, C1007S;R1008G;Q1011V). A digest of the protocol: as §1
Sequence of PUM1 PUF domain R5-SGV (Q14671 828-1176 C1007S/R1008G/Q1011V): as the sequence (Q14671 828-1176 C935Y/R936S/Q939V) above, with Y108C, S109R, V112Q, C180S, R181G, Q184V counted along it
For another assay, the target named is PUM1 PUF domain R3-DWS (Homo sapiens, UniProt Q14671 828-1176, C935D;R936W;Q939S). A digest of the protocol:
as §1

The target in another assay is PUM1 PUF domain R4-RCG (Homo sapiens, UniProt Q14671 828-1176, N971R;H972C;Q975G). A digest of the protocol: as §1
The next assay addresses PUM1 PUF domain R4-APS (Homo sapiens, UniProt Q14671 828-1176, N971A;H972P;Q975S). A digest of the protocol:
as §1

The next assay has as its target T1, PUM1 PUF domain R6-SWC (Homo sapiens, UniProt Q14671 828-1176, N1043S;Y1044W;Q1047C).
T1 sequence: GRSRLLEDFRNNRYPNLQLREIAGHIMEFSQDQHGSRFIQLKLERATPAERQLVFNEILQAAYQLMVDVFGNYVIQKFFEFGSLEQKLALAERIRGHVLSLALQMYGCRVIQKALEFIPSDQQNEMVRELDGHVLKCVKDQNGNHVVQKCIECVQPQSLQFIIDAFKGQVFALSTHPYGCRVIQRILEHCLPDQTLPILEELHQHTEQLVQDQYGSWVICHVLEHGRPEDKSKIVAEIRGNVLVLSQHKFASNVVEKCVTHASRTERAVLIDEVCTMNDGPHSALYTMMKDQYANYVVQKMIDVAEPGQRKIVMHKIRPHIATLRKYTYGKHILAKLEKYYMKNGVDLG
A digest of the protocol:
as §1

Another assay deals with PUM1 PUF domain R8-KKR (Homo sapiens, UniProt Q14671 828-1176, N1122K;Y1123K;Q1126R). A digest of the protocol: as §1
For the next assay, the target named is PUM1 PUF domain R4-VGI (Homo sapiens, UniProt Q14671 828-1176, N971V;H972G;Q975I). A digest of the protocol: as §1
A further assay has as its target PUM1 PUF domain R1-KGL (Homo sapiens, UniProt Q14671 828-1176, S863K;R864G;Q867L). A digest of the protocol:
as §1

The next assay deals with PUM1 PUF domain R1-KWM (Homo sapiens, UniProt Q14671 828-1176, S863K;R864W;Q867M). A digest of the protocol:
as §1

For a further assay, the target named is PUM1 PUF domain R1-GRH (Homo sapiens, UniProt Q14671 828-1176, S863G;Q867H). A digest of the protocol: as §1

Sequence of PUM1 PUF domain R3-LRR (Q14671 828-1176 C935L/Q939R): as the sequence (Q14671 828-1176 C935Y/R936S/Q939V) above, with Y108L, S109R, V112R counted along it
Sequence of PUM1 PUF domain R5-RAN (Q14671 828-1176 C1007R/R1008A/Q1011N): as the sequence (Q14671 828-1176 C935Y/R936S/Q939V) above, with Y108C, S109R, V112Q, C180R, R181A, Q184N counted along it
Sequence of PUM1 PUF domain R1-KGL (Q14671 828-1176 S863K/R864G/Q867L): as the sequence (Q14671 828-1176 C935Y/R936S/Q939V) above, with S36K, R37G, Q40L, Y108C, S109R, V112Q counted along it
Sequence of PUM1 PUF domain R5-DFP (Q14671 828-1176 C1007D/R1008F/Q1011P): as the sequence (Q14671 828-1176 C935Y/R936S/Q939V) above, with Y108C, S109R, V112Q, C180D, R181F, Q184P counted along it
Sequence of PUM1 PUF domain R5-KGV (Q14671 828-1176 C1007K/R1008G/Q1011V): as the sequence (Q14671 828-1176 C935Y/R936S/Q939V) above, with Y108C, S109R, V112Q, C180K, R181G, Q184V counted along it
Sequence of PUM1 PUF domain R5-DKR (Q14671 828-1176 C1007D/R1008K/Q1011R): as the sequence (Q14671 828-1176 C935Y/R936S/Q939V) above, with Y108C, S109R, V112Q, C180D, R181K, Q184R counted along it
Sequence of PUM1 PUF domain R3-DWS (Q14671 828-1176 C935D/R936W/Q939S): as the sequence (Q14671 828-1176 C935Y/R936S/Q939V) above, with Y108D, S109W, V112S counted along it

Regarding “GGCUAGAACUAGUGGAUCCCCCGGCGCCCGGCGGCUCGAGCCCGGGUAAGUGUCAAUAGUCUGCAUGCCGCCGGGCGCCAUGCCUGCAGGUCGACUCUAGAAAACAUG”, the binding signal with PUM1 PUF domain R5-DKR is 5.01 log2 enrichment (interaction score); with PUM1 PUF domain R5-RAN, 2.21 log2 enrichment (interaction score); with PUM1 PUF domain R5-KGV it was 4.44 log2 enrichment (interaction score).

On to “GGCUAGAACUAGUGGAUCCCCCGGCGCCCGGCGGCUCGAGCCCGGGUAAGUGUAAUUAGUCUGCAUGCCGCCGGGCGCCAUGCCUGCAGGUCGACUCUAGAAAACAUG”, for which the binding signal is 0.21 log2 enrichment (interaction score) with PUM1 PUF domain R3-LRR and 3.56 log2 enrichment (interaction score) in the assay with PUM1 PUF domain R3-LHA.

For the sequence “GGCUAGAACUAGUGGAUCCCCCGGCGCCCGGCGGCUCGAGCCCGGGUAAGUGUAAGUAGUCUGCAUGCCGCCGGGCGCCAUGCCUGCAGGUCGACUCUAGAAAACAUG”, the binding signal with PUM1 PUF domain R3-LRR was 3.15 log2 enrichment (interaction score); in the assay with PUM1 PUF domain R3-YSV, 2.32 log2 enrichment (interaction score); with PUM1 PUF domain R3-LHA, 6.33 log2 enrichment (interaction score).

“GGCUAGAACUAGUGGAUCCCCCGGCGCCCGGCGGCUCGAGCCCGGGUAAGUGUUAAUAGUCUGCAUGCCGCCGGGCGCCAUGCCUGCAGGUCGACUCUAGAAAACAUG”: the binding signal in the assay with PUM1 PUF domain R5-DFP was 5.24 log2 enrichment (interaction score).

In the case of “GGCUAGAACUAGUGGAUCCCCCGGCGCCCGGCGGCUCGAGCCCGGGUAAGUGUGAAUAGUCUGCAUGCCGCCGGGCGCCAUGCCUGCAGGUCGACUCUAGAAAACAUG”, the binding signal with PUM1 PUF domain R5-SGV was 2.69 log2 enrichment (interaction score).

“GGCUAGAACUAGUGGAUCCCCCGGCGCCCGGCGGCUCGAGCCCGGGUAAGUGUAAAUAGUCUGCAUGCCGCCGGGCGCCAUGCCUGCAGGUCGACUCUAGAAAACAUG”: the binding signal was 2.14 log2 enrichment (interaction score) in the assay with PUM1 PUF domain R5-RAN; 4.09 log2 enrichment (interaction score) with PUM1 PUF domain R3-DWS; 3.26 log2 enrichment (interaction score) in the assay with PUM1 PUF domain R4-RCG; 4.36 log2 enrichment (interaction score) with PUM1 PUF domain R4-APS; 3.92 log2 enrichment (interaction score) with PUM1 PUF domain R6-SWC; 1.33 log2 enrichment (interaction score) with PUM1 PUF domain R8-KKR. Moreover, the binding signal with PUM1 PUF domain R4-VGI is 2.49 log2 enrichment (interaction score).

“GGCUAGAACUAGUGGAUCCCCCGGCGCCCGGCGGCUCGAGCCCGGGUAAGUGUAAAUGGUCUGCAUGCCGCCGGGCGCCAUGCCUGCAGGUCGACUCUAGAAAACAUG”: the binding signal in the assay with PUM1 PUF domain R1-KGL is 1.8 log2 enrichment (interaction score); with PUM1 PUF domain R1-KWM it was 1.15 log2 enrichment (interaction score).

“GGCUAGAACUAGUGGAUCCCCCGGCGCCCGGCGGCUCGAGCCCGGGUAAGUGUAAAUCGUCUGCAUGCCGCCGGGCGCCAUGCCUGCAGGUCGACUCUAGAAAACAUG”: the binding signal was 3.12 log2 enrichment (interaction score) with PUM1 PUF domain R1-KGL and 1.98 log2 enrichment (interaction score) in the assay with PUM1 PUF domain R1-GRH.

In the case of “GGCUAGAACUAGUGGAUCCCCCGGCGCCCGGCGGCUCGAGCCCGGGUAAGUGUAAAUUGUCUGCAUGCCGCCGGGCGCCAUGCCUGCAGGUCGACUCUAGAAAACAUG”, the binding signal with PUM1 PUF domain R1-KWM is 3.92 log2 enrichment (interaction score); in the assay with PUM1 PUF domain R1-GRH, 2.32 log2 enrichment (interaction score).

With “GGCUAGAACUAGUGGAUCCCCCGGCGCCCGGCGGCUCGAGCCCGGGUAAGUGUACAUAGUCUGCAUGCCGCCGGGCGCCAUGCCUGCAGGUCGACUCUAGAAAACAUG”, the binding signal in the assay with PUM1 PUF domain R4-APS was 1.86 log2 enrichment (interaction score).

For the sequence “GGCUAGAACUAGUGGAUCCCCCGGCGCCCGGCGGCUCGAGCCCGGGUAAGCGUAAAUAGUCUGCAUGCCGCCGGGCGCCAUGCCUGCAGGUCGACUCUAGAAAACAUG”, the binding signal with PUM1 PUF domain R8-KKR was 5.03 log2 enrichment (interaction score).

The values are drawn from publication PMC8384837, “Expanding the binding specificity for RNA recognition by a PUF domain”.
